Assay results reported in ChEMBL document CHEMBL4513216, “Probing the Open Global Health Chemical Diversity Library for Multistage-Active Starting Points for Next-Generation Antimalarials” (ACS Infect Dis, 2020).
Hit rate of the full screen: of about 68,000 compounds, about 2,700 (4%) showed an effect of 50% or more. This is one part of a sample in which strong results are shown more often than they occur.

tested on: Plasmodium berghei; assay: Screen against P. berghei liver stage (PbLuc), transformed with Luciferase, at 2uM; assay type: functional, HepG2; conditions: tested at 2 uM

| Structure (SMILES) | INHIBITION [%] |
| --- | --- |
| O=S(=O)(NCCCn1cncn1)c1ccc2c(c1)CCCC2 | -5.74 |
| OCCOCc1n[nH]c2c1CN(Cc1cccs1)C2 | 52.74 |
| Cc1cc(-c2nc(-c3ccccn3)nn2C2CCN(C)CC2)nc(C)n1 | 14.19 |
| O=C(CN1C[C@@H]2CC[C@H]1CN(Cc1ccccn1)C2)Nc1ccccc1 | -16.18 |
| CC(C)N(CC(N)=O)CC(=O)NCCc1c(F)cccc1F | 37.18 |
| Cc1nn(C)c2cnn(CCCNS(=O)(=O)Cc3ccccc3)c12 | -12.73 |
| CNc1cncc(C2CCN(C(=O)c3coc(C)n3)CC2)n1 | -16.56 |
| O=S(=O)(NC1=NCN(CCc2cccs2)CN1)c1ccc(Br)cc1 | 50.67 |
| Cc1ccc(CN2Cc3cnn(C)c3C(COCC3CC3)C2)o1 (stereo unspecified) | 47.63 |
| Cc1cccc(N2CCN(CCNC(=O)C(C)n3cncn3)CC2)c1 (stereo unspecified) | 12.88 |
| COC(=O)c1cc2n(n1)CCCN(C(=O)Cc1c[nH]c3ccccc13)C2 | 19.27 |
| COCCN1CCCC(O)(CN2CCCN(c3ncccn3)CC2)C1=O (stereo unspecified) | 31.35 |
| CCCn1nnnc1CN(c1ccc(C)cc1)C(C)C | 7.67 |
| O=C(O)c1ccccc1-n1cnc(CN2CCc3ccccc3C2)c1 | 51.03 |
| COc1ccc(-c2cnc(N(C)C)nc2C2CNCCO2)cc1 (stereo unspecified) | 38.42 |
| Cn1cccc1C(=O)NC[C@H]1C[C@@H]2CN(C(=O)c3ccno3)C[C@H]2O1 | 50.32 |
| CCOCCOC(C)C(=O)Nc1ccc2ccn(CCN(C)C)c2c1 (stereo unspecified) | 27.32 |
| O=C(O)CN1CCC2(CCc3ccccc32)CC1 | -2.19 |
| O=C(N1CCCC1)N1CCC2(CC1)CN(c1cccnc1)C(=O)CO2 | 39.86 |
| O=C(NC1CCCN(c2ccc(OC(F)F)cc2)C1)c1c[nH]nn1 (stereo unspecified) | 5.48 |
| CSCCCN1C(=O)CC[C@H]2CN(Cc3ncc[nH]3)CC[C@H]21 | 27.5 |
| CCN(Cc1cccc(C)c1)Cn1nc(C)c2c(C)onc2c1=O | -1.02 |

| Structure (SMILES) | INHIBITION [%] |
| --- | --- |
| O=C(CCN1CCC(C(=O)c2cc(F)ccc2F)CC1)NC1CC1 | 34.93 |
| CC(C)c1cc2c(s1)NC(c1ccccc1)NC2=O (stereo unspecified) | 51.76 |
| Cc1cc(C(=O)NCC2OCCc3cn(CC4CC4)nc32)c(C)[nH]1 (stereo unspecified) | -28.58 |
| Cc1cnc2c(S(=O)(=O)NC3CCS(=O)(=O)C3)cccc2c1 (stereo unspecified) | -15.28 |
| CCCS(=O)(=O)N1C[C@@H]2C[C@H](C(=O)N3CCOCC3)[C@H](C1)O2 | 32.59 |
| Cc1nc(CN(C)C(=O)c2cccc(CC3CCNCC3)c2)no1 | 24.36 |
| CCc1nc(C)sc1CNC1CCN(Cc2ccccc2)C1 (stereo unspecified) | 26.74 |
| O=C(Nc1ccc(I)cc1C(=O)NCCN1CCOCC1)c1ccco1 | -54.79 |
| Cc1noc(C)c1CN1CC2(CCCCN2c2cncnc2)CC1=O (stereo unspecified) | 50.32 |
| CCc1nnc2n1CCN(C(=O)c1cc3c(F)cccc3[nH]1)C2 | 9.17 |
| O=C(NCCc1cc2nc(-c3ccncc3)ccn2n1)C1CCOCC1 | 9.9 |
| O=S(=O)(NCc1ccccc1)Nc1ccc(-n2cncn2)cc1 | 4.12 |
| Cc1ncccc1C(=O)Nc1cccc(Cn2ccccc2=O)c1 | 45.67 |
| Cn1c2c(ccc1=O)CC(Nc1ncc(F)cn1)CC2 (stereo unspecified) | 6.22 |
| O=C(NCc1ccco1)N1CCN(Cc2ccc3c(c2)CCO3)CC1 | 9.17 |
| COc1nc2c(cc1C(=O)N1C[C@@H](N)C[C@H]1C(=O)NC(C)C)CCC2 | 63.17 |
| CNC(=O)C(C)CNC(=O)c1coc(COc2cccc(F)c2F)n1 (stereo unspecified) | 16.32 |
| O=C(C1CC1)N1CCCC1C1CCN(Cc2ccccc2)CC1 (stereo unspecified) | 53.86 |
| OC(c1ccccn1)C1CCN(Cc2cc3n(n2)CCCNC3)CC1 (stereo unspecified) | -29.69 |
| CN(C)CCNC(=O)c1cc(-c2cnc(N3CCCC3)nc2)cn1C | 9.79 |
| Cc1nc(C2CCCN(C(=O)c3ccco3)C2)no1 (stereo unspecified) | 51.32 |
| O=C(c1cnccn1)N1C[C@@H]2CCN(c3cnccn3)C[C@@H]2C1 | 24.95 |

| Structure (SMILES) | INHIBITION [%] |
| --- | --- |
| CN(C)C(=O)CCC[S+]([O-])Cc1ccc(Cl)c(Cl)c1 (stereo unspecified) | -32.8 |
| Cn1ccc(C(=O)NCCOc2ccc3c(c2)OCO3)cc1=O | 25.78 |
| CCCNc1ncc(CN2CCN(C)C(=O)C2C)cn1 (stereo unspecified) | -29.46 |
| CN(CC(C)(CO)CO)C(=O)Nc1cc(Cl)cc(Cl)c1 | -1.72 |
| CCc1nnc(C2Cc3ccccc3CN2Cc2cc(C)on2)o1 (stereo unspecified) | 33.9 |
| Cc1ccc(C(=O)N2CCn3cc(CN(C)Cc4ccco4)nc3C2)o1 | -40.76 |
| Cc1n[nH]c(=O)c2c(NC(=O)CN3CCC(C)CC3)oc(C)c12 | 26.2 |
| O=C(c1cccc(F)c1)N1CC[C@H]2[C@H]1CCN2CC1CCOCC1 | 13.04 |
| COc1cc(Oc2ncccc2C(F)(F)F)ccc1CN1CCCC1 | 66.12 |
| CCN1Cc2cc(F)ccc2N(C(C)=O)CCC1=O | -10.65 |
| Cc1nc(C(=O)N2CC[C@@]3(C[C@H](NS(C)(=O)=O)CCO3)C2)cs1 | 60.79 |
| OC(CN1CCN(Cc2cccnc2)CC1)c1cccs1 (stereo unspecified) | -11.22 |
| O=C(Cc1cnccn1)N1C[C@@H]2CC[C@H]1CN(Cc1cscn1)C2 | -41.49 |
| COC(=O)N1CC[C@@]2(C1)[C@H](OC)CN(c1ccccc1)S2(=O)=O | 22.01 |
| Cc1cc(C(F)(F)F)nn1CCCNC(=O)C1CCN(S(C)(=O)=O)CC1 | 40.25 |
| CC(C)C[C@H](NC(=O)Nc1ccc(F)c(Cl)c1)C(=O)O | -9.89 |
| O=C(CN1CCCC1CC(=O)c1ccccc1)NCc1ccccn1 (stereo unspecified) | -47.19 |
| COc1ccc(CC(=O)NCCCc2nnc3nc(C)cc(C)n23)cc1 | 0.54 |
| Cc1ccc(C(=O)N2CCN(Cc3ccccc3)CC2)n1C | 52.17 |
| CCC(C)NC(=O)CS(=O)(=O)Cc1cc(C)ccc1C (stereo unspecified) | -10.29 |
| CCc1cn[nH]c1C1CCCN(C(=O)c2cnc(NC(C)C)nc2)C1 (stereo unspecified) | 56.49 |
| NCCO[C@H]1C[C@@H](O)C12CCN(Cc1c(F)cccc1F)CC2 | 2.9 |

| Structure (SMILES) | INHIBITION [%] |
| --- | --- |
| Fc1ccc(Cc2cnc(C3CCCN3)cn2)cc1 (stereo unspecified) | -2.89 |
| COc1ccccc1OC1(C(=O)O)CCN(c2nc(C)cnc2C)CC1 | 33.9 |
| COc1cccc(-c2noc(-c3ccc(NCC4CC4)nc3)n2)c1OC | -57.64 |
| COCc1nn(C(C)C)c2c1CCN(Cc1ccoc1)C2 | 6.35 |
| Cc1nccn1C1CCCN(C(=O)c2ccnc(-n3ccnc3)c2)C1 (stereo unspecified) | -13.24 |
| Cc1ncc(-c2ccnc(SCCN(C)C)n2)c(-c2ccco2)n1 | 8.77 |
| CC(=O)N1CCCCCC1C1CCN(Cc2nnc(C(C)(C)C)o2)CC1 (stereo unspecified) | 30.82 |
| Cc1nc[nH]c1C(=O)N1CCCC2(CN(C)C(=O)O2)C1 (stereo unspecified) | 1.06 |
| CC(C)c1nnc(NC(=O)CSCc2cc(=O)n3ccccc3n2)s1 | 1.87 |
| c1ccc(SCCN2CCN(CCn3cncn3)CC2)cc1 | 30.62 |
| Cc1ccc(C(CNCc2c[nH]nc2C)N(C)C)cc1 (stereo unspecified) | 30.23 |
| CNc1cc(C)nc(C2COCCN2Cc2csc(C)n2)n1 (stereo unspecified) | 52.03 |
| COCCN1CCCC2(CCN(c3nccc4ccccc34)C2)C1=O (stereo unspecified) | 50.61 |
| Cc1cnc(N2CCc3c(CNc4ccnc(C)n4)cncc3C2)nc1 | -25.4 |
| O=C(CC1CC1)N1CCC2(CC1)CN(c1ncccn1)CCO2 | -26.24 |
| Cn1ccnc1-c1nc(NC2CCCC2)ncc1-c1cccc(F)c1 | 14.3 |
| O=C(c1cccc(NCCO)c1)N1CCOCC1 | 10.74 |
| O=C(C1CCCCC1)N1C[C@@H]2CCNC[C@@H]21 | 63.89 |
| OC1(CN2CCc3nnc(Cc4cccnc4)n3CC2)CCCNC1 (stereo unspecified) | 34.71 |
| Cc1cc(F)ccc1NC(=O)Cn1cc(C(=O)O)ccc1=O | 55.39 |
| CN1CCC(N(C)CCC(=O)N2CCC(CCc3ccccc3)CC2)C1 (stereo unspecified) | 66.79 |
| CS(=O)(=O)CCN1CCC(Nc2c(Cl)cccc2C#N)CC1 | -23.01 |

| Structure (SMILES) | INHIBITION [%] |
| --- | --- |
| O=C1O[C@@H]2CN(C3CCOCC3)C[C@@H]2N1CCCc1ccc(F)cc1 | -23.46 |
| OC(CNCCn1cccn1)c1cccc(Br)c1 (stereo unspecified) | -69.91 |
| CNC(=O)CN1CC[C@H]2CN(C(=O)c3ccc(C)cc3)C[C@H]2C1 | 51.94 |
| COc1ccc(-c2csc(-c3cccc(C(=O)O)c3)n2)cc1OC | -60.47 |
| Cc1ccc(-n2cc(C(=O)N3CCCC(n4cccn4)C3)nn2)cc1 (stereo unspecified) | 18.59 |
| Fc1ccc(NCc2ncc[nH]2)cc1Br | 56.21 |
| CS(=O)(=O)NCCCNC(=O)c1cccc(-n2cccc2)c1 | 30.31 |
| COCCN1CCO[C@@H]2CN(C(=O)Cc3ccc(F)cc3)CC[C@@H]2C1 | 3.72 |
| CCN(Cc1ccc(C#N)cc1F)C(=O)C(C)(C)C | 0.53 |
| CCC(=O)Nc1cccc(C(=O)NCCC2=CSC3=NCCCN23)c1 | -17.86 |
| Cn1ncc2c1CN(C(=O)Cc1ccccn1)CC2COCC1CC1 (stereo unspecified) | -4.69 |
| CC(Nc1ccn(Cc2ccccn2)n1)C(=O)NC(C)(C)C (stereo unspecified) | -48.1 |
| CN1CC(=O)N(c2cnn(C)c2)CC12CCN(Cc1ccccc1)C2 (stereo unspecified) | 15.96 |
| CC1CNC(=O)CCN1Cc1cc(O)c2cccc(F)c2n1 (stereo unspecified) | 18.31 |
| CCn1c(CN2CCCC2)nnc1C1CCN(Cc2ccncc2)CC1 | 54.41 |
| Cc1cnn(CC(C)NCC(=O)NCCc2cccs2)c1 (stereo unspecified) | -28.18 |
| COc1c(Cl)cccc1NCc1csc(NC(C)=O)n1 | -49.16 |
| COc1ccc(F)c(CN2CCCC(O)(CNCC(C)(C)C)C2=O)c1 (stereo unspecified) | 70.81 |
